BAZ2B block – blocks human BAZ2B; 360,000 compounds, 4.4% hits; Potency, µM (highest dose often 114 µM), hits mostly inhibitors; AlphaScreen BAZ2B-H3K14Ac peptide displacement; Q9UIF8; AID 504333; note: nearly all actives have a fitted effect of over 60% in size
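Inhibition is scored as reduced AlphaScreen emission. The BAZ2B/b-H3(5-23)K14Ac complex (50 nM each) in PBS pH 7.4, 0.01% Tween-20 meets compound (up to 110 uM) for 30 min at RT before bead addition.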
Sfp inh – blocks B. subtilis Sfp PPTase activity. Biochemical Sfp PPTase activity, qHTS. Potency, µM, actives largely listed as inhibitors. 310,000 compounds, 3.5% hits. Q9F4F7;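 note: the enzyme is Sfp with the accession as filed and its product quenches rhodamine fluorescence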
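With Hepes-Na pH 7.6 buffer containing 10 mM MgCl2, Sfp (15 nM) modified BHQ-2-YbbR (12.5 uM) using rhodamine-CoA (5 uM). Two reads 30 minutes apart at 525/598 nm yielded each well's rate.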
HP1b binding inh – blocks HP1-beta chromodomain binding to methylated histone tails; Potency, µM (series often up to 114 µM), most hits filed as inhibitors; 390,000 compounds, 0.56% hits; AID 540317; AlphaScreen HP1-beta / biotin-H3K9me3 peptide binding; note: nearly all actives have a fitted effect of over 70% in size
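AlphaScreen: HP1-beta (50 nM) preformed 30 min with biotin-H3(1-18)K9me3 peptide (50 nM) in PBS pH 7.4, 0.01% Tween-20. Compound added for 30 min at RT, then streptavidin donor/nickel chelate acceptor beads (10 ug/mL) for 30 min.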
PLK1 PBD inh – PLK1 (human) polo-box domain binding inhibition; 360,000 compounds, 2.8% hits; Plk1 PBD binding of FITC phosphopeptide, fluorescence polarization; P53350; Potency, µM, actives largely listed as inhibitors; note: series mostly up to about 57 µM; nearly all actives have a fitted effect of over 65% in size
G9a inh – inhibitors of human histone lysine methyltransferase G9a; AID 504332; Q96KQ7; Potency, µM (top dose mostly 102 µM), usual class: inhibitors; 350,000 compounds, 8.8% hits; G9a H3K9 monomethylation, AlphaScreen, 2 h; note: nearly all actives have a fitted effect of over 75% in size
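G9a (20 nM) preincubated 15 min RT with compounds, then 500 nM biotinylated H3K9 peptide and 20 uM SAM added; 2 h RT reaction. Monomethyl-H3K9 product detected by AlphaScreen with anti-H3K9me1 antibody, streptavidin donor and anti-rabbit IgG acceptor beads.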
JMJD2A Tudor – inhibitors of human JMJD2A Tudor domain. O75164. 390,000 compounds, 4.4% hits. AID 504339. AlphaScreen JMJD2A-Tudor / H3K4me3 peptide binding. Potency, µM (top dose mostly 114 µM), hits mostly inhibitors; note: nearly all actives have a fitted effect of over 50% in size
Large screens that a line does not name were inactive; ! = not confirmed by another sample. This is a sample that favours compounds with a hit; in the whole collection about 12% have one here. Calls come from the whole dose curve; as a rule, active = well fitted curve in the direction sought with a large enough effect; inconclusive = small, poorly fitted or top-dose-only effect, or another doubt; inactive = no such curve, though single readings can be large; an effect the other way counts as inactive or inconclusive.

Cc1cc(C2=NNC(=NCCc3ccccc3)SC2)c(C)n1-c1c(C)n(C)n(-c2ccccc2)c1=O	none
C#CCOCCOCCOCCNc1nc(N2CCN(C(=O)[C@H](CCCCN)n3cc(CN)nn3)CC2)nc(N2CCN(C(=O)[C@H](CO)n3cc([C@@H](N)C(C)C)nn3)CC2)n1	none (no result: BAZ2B block, Sfp inh, G9a inh)
CC(=O)Nc1c(O)c2ccccc2[nH]c1=O	Sfp inh 18µM, G9a inh 50µM
CC1(C)CC(C)(c2ccc(O)cc2O)N(c2ccc3ccccc3c2)C(=S)N1 (stereo unspecified)	BAZ2B block 45µM, G9a inh inconclusive, JMJD2A Tudor inconclusive
O=C(c1ccc2c(c1)OCO2)n1nnc2ccccc21	G9a inh 45µM (no result: HP1b binding inh, PLK1 PBD inh, JMJD2A Tudor)
O=C(NCc1ccc(Cl)cc1)Nc1ccc(F)cc1	none
CCOc1ccccc1N(CC)C(=O)c1nn(C)c2c1CSc1ccccc1-2	BAZ2B block inconclusive
CCOc1ccc(NC(=O)CN2CCN(CC(=O)Nc3ccc(C(N)=O)cc3)CC2)cc1	G9a inh 50µM
Cc1sc(N)nc1-c1ccc(Oc2ccccc2)cc1	BAZ2B block 50µM, G9a inh inconclusive, JMJD2A Tudor inconclusive
Cc1cccc(C)c1N1CCN(c2nc(N(C)C)oc(=O)c2C#N)CC1	none
COc1ccc(/C=C2\SC(=O)N(CCNC(=O)CCS(=O)(=O)c3ccc(C)cc3)C2=O)cc1	HP1b binding inh inconclusive, PLK1 PBD inh 30µM, G9a inh inconclusive, JMJD2A Tudor inconclusive
O=C(CCCN1C(=O)/C(=C\c2cccs2)SC1=S)Nc1ccccc1O	none (no result: BAZ2B block, Sfp inh, HP1b binding inh, G9a inh, JMJD2A Tudor)
Cn1cnnc1SCc1ccc(-c2ccc(Br)cc2)o1	Sfp inh 45µM, G9a inh inconclusive
O=C(O)c1cccc(N2C(=O)c3ccc(C(=O)c4cccc([N+](=O)[O-])c4)cc3C2=O)c1	G9a inh 56µM
Cc1cc(C)cc(N=c2c([N+](=O)[O-])nn(-c3ccc(Cl)cc3)n2O)c1	BAZ2B block inconclusive, G9a inh inconclusive, JMJD2A Tudor inconclusive
O=C(NCC(c1cccnc1)N1CCc2ccccc21)c1cccc(F)c1 (stereo unspecified)	none (no result: Sfp inh, PLK1 PBD inh)
Cn1c(=O)c([N+](=O)[O-])c(-n2ccnc2)c2ccccc21	Sfp inh 56.2µM, G9a inh inconclusive
CCCCCCCCN1C(=O)[C@H](CC(=O)N2CCOCC2)C[C@@]2(C(=O)OC)CC(C)(C)CC=C12	none (no result: BAZ2B block, Sfp inh, HP1b binding inh, G9a inh, JMJD2A Tudor)
Cc1cc(=O)n(CC(C)O)c(O)c1C#N (stereo unspecified)	G9a inh 10µM
O=C(NNS(=O)(=O)c1ccc2ccccc2c1)c1cccnc1	JMJD2A Tudor 7.9µM
c1ccc(-c2nc(-c3ccccn3)no2)cc1	none
CCC(c1nnnn1Cc1ccco1)N(CCN1CCOCC1)Cc1cc2cc(C)ccc2[nH]c1=O (stereo unspecified)	Sfp inh 45µM, G9a inh inconclusive
CCc1cccc(NC(=O)c2cc3c(=O)[nH]c4ccccc4c3n2C)c1	none (no result: BAZ2B block, Sfp inh, PLK1 PBD inh)
CCc1nnc(NC(=O)CN2CCN(c3cccc(OC)c3)CC2)s1	G9a inh 14µM
OC(c1ccc(Cl)c(F)c1)c1ncc(-c2cccc3ccccc23)[nH]1 (stereo unspecified)	none (no result: BAZ2B block, Sfp inh, HP1b binding inh, G9a inh, JMJD2A Tudor)
Nc1nc(SCC(=O)c2c(N)n(C3CC3)c(=O)[nH]c2=O)n[nH]1	G9a inh 11µM (no result: Sfp inh)
Nc1ccn(CCCN2CCN(C(=O)C3CC3)CC2)c(=O)n1	none (no result: BAZ2B block, Sfp inh, HP1b binding inh, G9a inh, JMJD2A Tudor)
O=C(Oc1ccc(-c2cnc3ccccc3n2)cc1)c1cccc([N+](=O)[O-])c1	G9a inh 8.9µM
Cc1ccccc1S(=O)(=O)NCc1cccnc1	none
CS(=O)(=O)c1ccc(C(=O)OCC(=O)Nc2ccc(OC(F)(F)F)cc2)cc1[N+](=O)[O-]	none (no result: BAZ2B block, Sfp inh, PLK1 PBD inh, G9a inh)
Cc1nnc(C)n1/N=C/c1cc(Br)cc(Br)c1O	BAZ2B block 50µM, G9a inh 1.6µM
C=CCN1C(=O)/C(=C/c2ccsc2)SC1=S	none
Cc1cc2nn(-c3ccc(Cl)cc3)nc2cc1N	BAZ2B block inconclusive, G9a inh 13µM
C=CCSc1nc2c(c(=O)[nH]c(=O)n2C)n1CC	Sfp inh 14.1µM, HP1b binding inh inconclusive, PLK1 PBD inh 23.8µM, G9a inh inconclusive
COc1ccc(NC(=O)N(C)C[C@H]2Oc3ccc(NS(=O)(=O)c4cccs4)cc3C(=O)N([C@@H](C)CO)C[C@@H]2C)cc1	none (no result: BAZ2B block, Sfp inh, G9a inh)
Cc1ccc(SCC(=O)N2CCCC2)cc1	none
Cc1cccc2sc(N(CCN(C)C)C(=O)/C=C/c3cccs3)nc12	Sfp inh 32µM, G9a inh inconclusive, JMJD2A Tudor inconclusive
c1ccc(C2=Nn3c(nnc3-c3n[nH]c4c3CCC4)SC2)cc1	G9a inh inconclusive, JMJD2A Tudor inconclusive
O=C(CCN1CCCCC1)c1ccc2c(c1)OCCO2	PLK1 PBD inh inconclusive, G9a inh 8.9µM
O=C1c2ccccc2C(c2nnnn2-c2ccc3c(c2)OCCO3)N1CCCN1CCOCC1 (stereo unspecified)	none (no result: BAZ2B block, Sfp inh, HP1b binding inh, G9a inh, JMJD2A Tudor)
N[C@@H](Cc1c[nH]c2ccc(O)cc12)C(=O)O	BAZ2B block inconclusive, G9a inh 8.4µM!, JMJD2A Tudor inconclusive
C/C(=N\NC(=O)CC#N)c1cc2ccccc2oc1=O	Sfp inh inconclusive
Cc1ccsc1-c1cc2nc(Nc3ccc(F)cc3)n(C)c(=O)c2s1	none (no result: BAZ2B block, Sfp inh, HP1b binding inh, G9a inh, JMJD2A Tudor)
COc1ccc(NC(=O)N2CCCC3(CCN(C(C)=O)CC3)C2)cc1	none (no result: BAZ2B block, HP1b binding inh, PLK1 PBD inh, JMJD2A Tudor)
CC(=O)Nc1ccc(Cc2nc3c([nH]2)c(=O)n(C)c(=O)n3C)cc1	none (no result: HP1b binding inh, PLK1 PBD inh, JMJD2A Tudor)
CC(C)(O)C(=O)NNC(=S)Nc1cccc(C(F)(F)F)c1	G9a inh 7.94µM
Cc1cc(NS(=O)(=O)c2cc(Cl)sc2Cl)no1	none
Cc1ccc(NC(=O)c2cc(NC(=O)c3ccccc3C(=O)O)ccc2N2CCCCC2)cc1	BAZ2B block inconclusive, PLK1 PBD inh inconclusive, G9a inh 14.1µM
COCCCN=C1NN=C(c2cc(C)n(Cc3ccccc3Cl)c2C)CS1	BAZ2B block 39.8µM, Sfp inh inconclusive, HP1b binding inh inconclusive, G9a inh 28.2µM, JMJD2A Tudor inconclusive
